Shown are actives, neighbours in structure and some others; about 10% of the full set was active somewhere.
G9a block – blocks human histone lysine methyltransferase G9a | actives 8.8% (n = 350,000) | AID 504332 | G9a H3K9 monomethylation, AlphaScreen, 2 h | Q96KQ7 | Potency, µM (highest dose often 102 µM), for the others: at the top dose activity, negative = inhibition, actives largely listed as inhibitors; note: % is set by controls: 0 for no effect and ±100 for the full control effect; nearly all actives have a fitted effect of over 75% in size
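Compounds were preincubated with 20 nM G9a for 15 min, after which biotinylated H3K9 peptide (500 nM) and SAM (20 uM) started a 2 h room-temperature reaction. Monomethylated product was quantified by antibody-based AlphaScreen chemiluminescence.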
HP1b binding inh – inhibitors of HP1-beta chromodomain binding to methylated histone tails; P83916; AlphaScreen HP1-beta / biotin-H3K9me3 peptide binding; Potency, µM (series often up to 114 µM), inactives show top-dose activity change, negative = inhibition, usual class: inhibitors; actives 0.56% (n = 390,000); AID 540317; note: nearly all actives have a fitted effect of over 70% in size
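HP1-beta protein (50 nM final) preincubated 30 min at room temperature with biotinylated H3(1-18)K9me3 peptide (50 nM) in PBS pH 7.4, 0.01% Tween-20, then compound added for 30 min. AlphaScreen streptavidin donor/nickel chelate acceptor beads (10 ug/mL final), 30 min dark, luminescence read.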
GLS inhibitor – blocks human kidney-isoform glutaminase activity | O94925 | GLS enzymatic activity, qHTS titration | AID 624170 | actives 0.21% (n = 410,000) | Potency, µM (series often up to 45.5 µM), without a hit: top-dose activity change, negative = inhibition, most hits filed as inhibitors; note: % is set by controls: 0 for no effect and ±100 for the full control effect
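Enzyme dispensed in phosphate buffer (45 mM, pH 8.2, 0.02% Tween-20), compounds pinned in, then 1 mM L-glutamine solution and the glutamate oxidase–HRP–Amplex Red mix added; fluorescence read immediately and again after 30 min at room temperature.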
BAZ2B inh – BAZ2B (human) inhibition. actives 4.4% (n = 360,000). Q9UIF8. AlphaScreen BAZ2B-H3K14Ac peptide displacement. Potency, µM (titrated, usually from 114 µM), for the others: top-dose activity change, negative = inhibition, hits mostly inhibitors. AID 504333; note: % is set by controls: 0 for no effect and ±100 for the full control effect; nearly all actives have a fitted effect of over 60% in size
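Multi-concentration screen (max 110 uM) measuring displacement of acetylated histone H3 peptide from BAZ2B by AlphaScreen, using 50 nM protein, 50 nM peptide and 10 ug/mL streptavidin donor plus Ni-chelate acceptor beads.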
JMJD2A Tudor inh – JMJD2A Tudor domain (human) inhibition; O75164; AlphaScreen JMJD2A-Tudor / H3K4me3 peptide binding; Potency, µM (doses to about 114 µM), inactives show at the top dose activity change, negative = inhibition, actives largely listed as inhibitors; actives 4.4% (n = 390,000); AID 504339; note: % is set by controls: 0 for no effect and ±100 for the full control effect; nearly all actives have a fitted effect of over 50% in size
L3MBTL1 block – inhibitors of human L3MBTL1. actives 0.66% (n = 230,000). AlphaScreen L3MBTL1–H3K9me1 peptide binding. Potency, µM (series often up to 57.1 µM), inactives show at the highest dose activity, negative = inhibition, usual class: inhibitors; note: % is set by controls: 0 for no effect and ±100 for the full control effect; nearly all actives have a fitted effect of over 60% in size
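First, the protein-peptide complex forms for 30 min at room temperature (L3MBTL1 50 nM, biotinylated H3K9me1 peptide 75 nM). Next, compounds are pin-transferred and incubated 30 min. Finally, AlphaScreen beads are added and read after 30 min.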
The depositor's hits bear a star; ? = inconclusive; / = no result given; ! = not confirmed by another sample; [ ] = another dose, or the depositor's remark. Calls come from the whole dose curve; as a rule, active = well fitted curve in the direction sought with a large enough effect; inconclusive = small, poorly fitted or top-dose-only effect, or another doubt; inactive = no such curve, though single readings can be large; an effect the other way counts as inactive or inconclusive. Potency is the fitted concentration of half-maximal effect.

SMILES	G9a block	HP1b binding inh	GLS inhibitor	BAZ2B inh	JMJD2A Tudor inh	L3MBTL1 block
CC(=O)Nc1ccc(NS(=O)(=O)c2c(C(=O)N3CCC(C)CC3)c(C)n(C)c2C)cc1	15%[59 µM]	28%	9%	-20%	-12%	/
Cc1ccc2nc(N3C(=O)C(O)=C(C(=O)c4ccc(C)o4)C3c3cccc(O)c3)sc2c1 (stereo not given)	32µM*	-10%	-5%	?	?	-2%
Cc1ccc(-c2cc(C(=O)N/N=C/c3c(C)nn(-c4ccccc4)c3C)[nH]n2)cc1	-19%[59 µM]	/	/	4%	/	-1%
CN(C)c1ccc(/C=C/c2cccc[n+]2[O-])cc1	50µM*	4%	4%	-6%	-17%	5%
COc1ccc(OC(=O)c2cn(-c3cccc(OC)c3)c(=O)c3ccccc23)cc1	4%[59 µM]	32%[57 µM]	5%	1%	5%	/
Cc1ccc(OCC(=O)Nc2c(C)ccc3nsnc23)cc1	/	16%[57 µM]	6%	-13%	-9%	/
COc1ccc(OC)c(/C=N/Nc2nc(C)cc(=O)[nH]2)c1	45µM*	21%	3%	50µM*	-35%	/
CN1CCC(N(C)S(=O)(=O)c2ccc(NC(=O)COc3ccc(Cl)cc3)cc2)CC1	16%[12.7 µM]	20%	2%	0%	-19%	-9%
COc1cccc(C(=O)Oc2c(CN3CCOCC3)cc(Cl)c3cccnc23)c1	-33%	33%	-2%	45µM*	50µM*	/
CCN(Cc1ccccc1)C(=O)C1CCN(C/C(C)=C/c2ccccc2)CC1	35µM*	-24%	5%	?	16µM*	-2%
CSc1nsc(SC)c1C(=O)O	45µM*	16%	-1%	-4%	-2%	?
COc1ccc(S(=O)(=O)N2CCOCC2)cc1NC(=O)CCNC(=O)c1ccc(Cl)cc1	-32%	29%	-1%	6%	-6%	2%
C#CCOCCOCCOCCNc1nc(N2CCN(C(=O)[C@H](CCC(=O)O)n3cc(C(N)Cc4ccc(O)cc4)nn3)CC2)nc(N2CCN(C(=O)[C@H](Cc3cc4ccccc4[nH]3)n3cc(C(N)[C@H](C)CC)nn3)CC2)n1 (stereo not given in full)	4%[12.7 µM]	15%	12%	50µM*	45µM*	?
O=C(CN1CCCC1)NC(c1ccccc1)c1ccccc1	10µM*	?	-8%	0%[0.457 µM]	1.4µM*	4µM*
C=CCNC(=O)c1sc(=S)n(-c2ccc(C(=O)OCC)cc2)c1N	3.2µM*	?	-2%	?	?	-20%[11.4 µM]
CC(C)Oc1cccc(C(=O)NC(=S)Nc2ccc(N3CCN(C)CC3)cc2)c1	/	?	29%	40µM*	50µM*	-16%
O=C(Nc1cc(Br)c(O)c(Br)c1)c1cccc(NC(=O)c2ccco2)c1	40µM*	9%	5%	50µM*	-29%	-10%
CCOC(=O)c1c(-c2ccccc2)oc2ccc(O)c(CN(C)C)c12	?	18%	18%	6%	-19%	/
O=S(=O)(O)Sc1ccccc1	/	/	7%	/	/	/
CCOc1c2c(c(-c3ccc4c(c3)OCO4)c3cc(OC)c(OC)cc13)C(=O)OC2	/	-6%	/	/	-15%	/
CCc1ccccc1NC(=O)C1CCCN(S(=O)(=O)c2ccc3[nH]c(=O)ccc3c2)C1 (stereo not given)	-33%[59 µM]	17%	-10%	?	-21%	/
Cc1sc2ncn(CC(=O)N3CCN(c4ccccc4)CC3)c(=O)c2c1S(=O)(=O)N1CCC(C)CC1	-47%[59 µM]	5%	16%	-17%	-28%	/
O=C(Cc1nc2ccccc2[nH]1)c1ccc(Br)cc1	45µM*	19%	1%	-27%	-29%	0%
CCn1c(O)c(C=Nc2ccccc2)n(-c2ccccc2)c1=S	7.9µM*	1%	-14%	12%	11%[11.4 µM]	/
COc1ccc(/C=N/NC(=O)CNC(=O)c2ccncc2)cc1	41%	-4%	-18%	3%	-2%	/
SMILES	G9a block	HP1b binding inh	GLS inhibitor	BAZ2B inh	JMJD2A Tudor inh	L3MBTL1 block
COc1cc(Cl)c(C)cc1NC(=O)Cn1ncc2c3ccccc3n(Cc3ccccc3)c2c1=O	5%[59 µM]	1%	-1%	-4%	-22%	/
CCCc1cc(N2CCN(c3cc(Cl)ccc3C)CC2)n2cnnc2n1	10%[59 µM]	48%	8%	-24%	-25%	/
CCc1sc(Nc2ccc(C)cc2Br)nc1-c1cc2cccc(OC)c2oc1=O	10%[59 µM]	13%	-7%	-1%	-19%	/
Cc1ccccc1OCC(=O)N(Cc1ccc(N(C)C)cc1)CC1CCCO1 (stereo not given)	16µM*	?	20%	32µM*	45µM*	/
COCCNC(=S)NN=C1CCCCCC1	7%	6%	5%	-22%	-13%	/
COc1cc(C(=O)N2CCN(C(=O)Cc3ccccc3)CC2)cc(OC)c1OC	?	28%	0%	2%	4%	-5%
O=C(CSc1ccc(-c2ccccn2)nn1)N1CCCC1	3.5µM*	-13%	?	7.1µM*	3.2µM*	/
CCCC(=O)O[C@]1(C(=O)CCl)[C@H](C)C[C@@H]2[C@H]3CCC4=CC(=O)C=C[C@]4(C)[C@@]3(F)C(=O)C[C@@]21C	-27%[12.7 µM]	/	4%	/	/	/
CC(C)(Sc1ccc(CCN(CCCCC2CCCCC2)C(=O)NC2CCCCC2)cc1)C(=O)O	79µM*	14%	7%	79µM*	79µM*	0%
Cc1nn(CCC(=O)NCc2ccc(N(C)C)cc2)c(=O)c2nn(-c3ccccc3)c(C)c12	45µM*	43%	32%	-13%	-25%	/
CCC1=[N+](CC(=O)c2ccc(C)cc2)CCn2c(C)ccc21	?	9%	-1%	-35%	-18%	-5%
CCCOc1ccc(/C(O)=C2\C(=O)C(=O)N(CCCN(C)C)C23C(=O)N(C)c2ccccc23)cc1 (stereo not given)	45µM*	/	/	-38%	/	0%
Cc1ccc2nc(-c3ccc(NC(=O)CCN4C(=O)c5ccccc5C4=O)cc3)sc2c1	45µM*	33%	4%	-19%	-8%	1%
Cn1cc(CN2CCc3ccccc3C2)c2ccccc21	?	9%	0%	-8%	-36%	-6%
COc1ccc(-c2noc(N3CCC(C(=O)N(C)c4cc(Cl)ccc4OC)CC3)n2)cc1	2%[59 µM]	26%	?	-2%	-21%	/
CC(=O)Nc1ccc(OCc2cccc(-c3nc4ccccc4c(=O)n3Cc3ccco3)c2)cc1	/	/	/	/	56µM*	/

Screens from PubChem BioAssay.
